Experimental data published in PubChem BioAssay AID1159580 (chemical genetic matrix, 2015).
The campaign covered roughly 5,500 compounds. About 2,000 (36%) were called active. Roughly 18% stayed inconclusive and do not appear here. No stated cut-off is given here; in the data, active means normalized growth mostly below about 0.91 (no sharp cut-off); inconclusive means no clear call, values can overlap the other calls; inactive means mostly above about 0.92. The list shows a part of the results.

Assay: chemical genetic growth profiling, strain panel (AID 1159580);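 further: tested at 20 µM; growth read once vehicle control cultures reached saturation at 30 °C; 1 = growth at the plate median or of vehicle wells; lower values mean less growth of the strain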
Conditions: S. cerevisiae deletion strains, growth OD

Measured: normalized growth

Nc1ccc(Sc2cc(Cl)ccc2Cl)nc1
inactive: locus YAL013W, strain DEP1, hits give low values 0.947 | locus YCL061C, strain MRC1, hits give low values 0.958 | locus YDL101C, strain DUN1, hits give low values 0.963 | locus YDR150W, strain NUM1, hits give low values 0.843 | locus YEL061C, strain CIN8, hits give low values 0.916 | locus YJR043C, strain POL32, hits give low values 0.932 | locus YMR219W, strain ESC1, hits give low values 0.958 | locus YNL153C, strain GIM3, hits give low values 0.934 | locus YNL322C, strain KRE1, hits give low values 0.97 | locus YPL055C, strain LGE1, hits give low values 0.99
active: locus YBR229C, strain ROT2, hits give low values 0.906 | locus YGR078C, strain PAC10, hits give low values 0.911 | locus YHR030C, strain SLT2, hits give low values 0.341 | locus YHR087W, strain rtc3, hits give low values 0.898 | locus YJL187C, strain SWE1, hits give low values 0.928 | locus YJR075W, strain HOC1, hits give low values 0.827 | locus YKL190W, strain CNB1, hits give low values 0.762 | locus YLR039C, strain RIC1, hits give low values 0.398 | locus YLR058C, strain SHM2 (second series), hits give low values 0.929 | locus YLR085C, strain ARP6, hits give low values 0.383 | locus YLR262C, strain YPT6, hits give low values 0.348 | locus YML094W, strain GIM5, hits give low values 0.828 | locus YMR307W, strain GAS1, hits give low values 0.454 | locus YNL298W, strain CLA4 (second series), hits give low values 0.781 | locus YNR030W, strain Alg12, hits give low values 0.785 | locus YOL006C, strain TOP1, hits give low values 0.594 | locus YPL241C, strain CIN2, hits give low values 0.737 | locus YPR135W, strain CTF4, hits give low values 0.497
